Data on 43 compounds can be found in ChEMBL document CHEMBL3433997, “St. Jude Leishmania screening dataset” (2016).

Holding throughout (format): functional
Test [1] deals with Solute carrier family 2, facilitated glucose transporter member 1 (Homo sapiens) (UniProt P11166). Briefly: ST_JUDE_LEISH: Cytotoxicity at 2uM final concentration against transgenic Leishmania Mexicana promastigotes LmGLUT1 that are glucose transport deficient and complemented with the human glucose transporter GLUT1. Activity is measured by DNA content using SYBR green in vitro.

Test [2] concerns the target Hexose transporter 1 (Plasmodium falciparum) (UniProt O97467). Nature of the test: ST_JUDE_LEISH: Cytotoxicity at 2uM final concentration against transgenic Leishmania Mexicana promastigotes LmPfHT that are glucose transport deficient and complemented with the Plasmodium falciparum hexose transporter. Activity is measured by DNA content using SYBR green in vitro.
The target in test [3] is Glucose transporter (Leishmania mexicana) (UniProt O61059). Briefly: ST_JUDE_LEISH: Cytotoxicity at 2uM final concentration against transgenic Leishmania Mexicana promastigotes LmGT2 that are glucose transport deficient and complemented with the L. Mexicana glucose transporter 2. Activity is measured by DNA content using SYBR green in vitro.

Chain of Solute carrier family 2, facilitated glucose transporter member 1 (Homo sapiens) (P11166 whole entry): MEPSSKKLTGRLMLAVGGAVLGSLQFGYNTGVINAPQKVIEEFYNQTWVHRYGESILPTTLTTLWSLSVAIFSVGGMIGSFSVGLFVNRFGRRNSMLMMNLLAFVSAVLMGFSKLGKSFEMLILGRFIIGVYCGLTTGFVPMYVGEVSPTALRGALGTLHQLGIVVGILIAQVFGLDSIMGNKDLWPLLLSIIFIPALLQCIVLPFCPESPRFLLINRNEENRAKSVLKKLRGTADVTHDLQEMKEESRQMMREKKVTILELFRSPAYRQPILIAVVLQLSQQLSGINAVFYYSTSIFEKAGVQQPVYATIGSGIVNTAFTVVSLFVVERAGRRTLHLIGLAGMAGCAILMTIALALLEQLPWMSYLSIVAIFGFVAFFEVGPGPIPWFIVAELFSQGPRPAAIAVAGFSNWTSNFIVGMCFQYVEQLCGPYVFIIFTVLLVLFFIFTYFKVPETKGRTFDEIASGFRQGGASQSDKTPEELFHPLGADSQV

For the compound `Cc1csc2nc(C(C)c3ccc(NC(=O)c4cccs4)cc3)oc(=O)c12` (centres undefined), the inhibition in test [1] is 1.03%; in test [2], -0.57%; in test [3], -0.38%.
The corresponding values for `CC(c1cccc(Nc2nccc(-c3c(-c4cccc(NC(=O)c5c(F)cccc5F)c4)nn4ncccc34)n2)c1)S(C)(=O)=O` (centres undefined) are -2.21%, 1.6% and 0.35%.
In the same order, the values of `CC(C)C[C@@H](C(=O)N[C@H](C(=O)Nc1nccs1)C(C)(C)C)[C@H](CCC(F)(F)F)N(O)C=O` are 4.27%, 6.41% and 4.07%.
The corresponding values for `Cc1ccc(N2CCc3c(-c4cc5cccnc5nc4C)cc(C)nc32)c(Cl)c1` are 4.06%, 6.18% and 3.42%.
`Fc1ccc2[nH]c(-c3ccc(-c4ccc(CN5CCN(c6cnccn6)CC5)cc4)s3)nc2c1`: the inhibition in test [1] came to 2.41%; in test [2], 1.2%; in test [3], 0.86%.
`Cc1cc(NC(=O)c2coc3cc(F)c(N4CC(C)N(C)C(C)C4)cc23)ccc1-n1ccnc1` (centres undefined): the inhibition in test [1] is 2.32%; in test [2], 1.16%; in test [3], -1.58%.
The corresponding values for `COc1cc(CCCOc2c(N)nc(N)nc2N)cc(OC)c1OC` are 4.82%, 3.75% and 3.79%.
In the same order, the values of `O=C(N[C@@H](Cc1ccccc1)C(=O)NCCN1CCOCC1)c1ccc(O)c(-c2ccc(Cl)c(Cl)c2)c1` are 2.33%, 2.47% and 4.35%.
As for `O=C(NCCc1ccccc1)N(Cc1ccccc1-c1cccc(CNCCc2ccccc2)c1)C1CCN(Cc2ccccc2)CC1`, the inhibition in test [1] amounted to 2.61%; in test [2] it was 1.06%; in test [3], 5.48%.
For the compound `CCCCCCN1CCCN(Cc2ccc(C(=O)Nc3ccc(C)c(F)c3)cc2)CC1`, the inhibition is 11.8% in test [1], 7.68% in test [2] and 13.7% in test [3].
Consider `O=C(Nc1ccc(-c2ccc(-c3nc4cc(C(F)(F)F)ccc4[nH]3)cc2)cc1)Nc1ccc(F)c(F)c1F`, for which the figures for the inhibition in test [1], in test [2] and in test [3] were -0.4%, -0.22% and -1.44%, respectively.
In the same order, the values of `COc1ccc2nccc(N3CCN(CCNCc4ccc5c(n4)NC(=O)CO5)CC3)c2c1` are 8.8%, 8.24% and 8.99%.
In the same order, the values of `Cc1cccc(Nc2nccc(Nc3cccc(C(=O)NCCN4CCOCC4)c3)n2)c1` are 2.19%, 1.2% and 1.44%.
In the same order, the values of `N#Cc1cccc(CN(Cc2ccc(Cl)c(Cl)c2)S(=O)(=O)c2cccc([N+](=O)[O-])c2)c1` are 2.24%, -0.37% and 4.05%.
Consider `CN(Cc1ccc(C#N)cc1)C1CCN(c2cc(NC(=O)c3ccc(F)cc3)ccn2)CC1`, for which the results for the inhibition in test [1], in test [2] and in test [3] were 1.28%, 2.79% and -1.93%, respectively.
For `Cc1cc(C(=O)Nc2ccc3c(c2)CCN3C2CCN(Cc3ccc(F)cc3Cl)C2)no1` (centres undefined), the inhibition in test [1] amounted to 4.11%; in test [2], 3.71%; in test [3], 3.86%.
In the same order, the values of `Cc1cc2c3c(N)nc(N)nc3ccc2n1C(C)C` are 75.6%, 79.8% and 67.2%.
With `CN(CCN1CCCC1)c1nc2cc(-n3cnc4cc(-c5ccc(Cl)cc5)sc4c3=O)ccc2[nH]1`, the inhibition came out at 0.93% in test [1], 0.75% in test [2] and 1.45% in test [3].
The corresponding values for `O=C(Nc1cccc(CN2CCCN(Cc3ccc(O)cc3)CC2)c1)c1cc2ccccc2s1` are -1.48%, 1.71% and -2.92%.
As to `CS(=O)(=O)c1ccc(CNCc2ccc(-c3ccc(-c4nc5cc(F)ccc5[nH]4)s3)cc2)cc1`, the inhibition in test [1] is 11.6%; in test [2], 10.9%; in test [3] it was 8.75%.
The corresponding values for `Cc1nc(-c2ccc(-c3ccc(C(=O)Nc4ccc(C(C)C)c(OCCN(C)C)c4)cc3)c(C)c2)no1` are 4.64%, 2.76% and 2.51%.
In the case of `CC(C)CNCc1ccc(-c2ccccc2CN(C(=O)NCCc2ccccc2)C2CCN(Cc3ccccc3)CC2)cc1`, the inhibition in test [1] was 1.25%; in test [2], 1.42%; in test [3], -0.19%.
Turning to `O=C(Nc1ccc(Oc2ccccc2)cc1)N[C@@H](Cc1ccc(O)cc1)C(=O)NC1CCN(Cc2ccc(O)c([N+](=O)[O-])c2)C1` (some centres undefined), the inhibition in test [1] worked out at 2.19%; in test [2], 1.19%; in test [3], 0.33%.
For the compound `O=C(/C=C/c1ccc(Cl)c(Cl)c1)NCCCCN1CCCN(C(=O)Nc2cc(Cl)cc(Cl)c2)CC1`, the inhibition is 0.48% in test [1], 0.76% in test [2] and 0.06% in test [3].
Take `COc1ccc2ncc(F)c(CCN3CC[C@@H](CNCc4cc5c(cn4)OCS5)C3)c2n1`: the inhibition in test [1] is 2.66%; in test [2], 1.69%; in test [3] it was -0.48%.
The corresponding values for `COc1cc(NCCCCCNc2cc(Cl)nc3ccccc23)nc2ccccc12` are 1.24%, 2.23% and 2.29%.
The corresponding values for `CCN1CCN(C(=O)NC(C(=O)N(C)Cc2ccc(-c3ccc(C(F)(F)F)cc3)cc2)c2cccs2)C(=O)C1=O` (centres undefined) are 1.34%, 0.77% and 1.3%.
In the same order, the values of `COCCNCc1cccc(-c2cccc(CNC3CCN(Cc4ccccc4)CC3)c2)c1` are 2.73%, 2.84% and 2.88%.
Take `COc1ccccc1COc1c(C)nc(N)nc1N`: the inhibition was -1.13% in test [1], -0.61% in test [2] and -1.06% in test [3].
The corresponding values for `N#Cc1ccc(CN2CCC(NC(=O)c3ccc(-c4nnc(-c5cccc6ccccc56)o4)cc3)CC2)cc1` are 4.73%, 2.48% and -1.38%.
With `Cc1c(Cn2nc(Cl)c(N3CCNCC3)cc2=O)cccc1NC(=O)Nc1ccc(-c2ccccc2)cc1`, the inhibition in test [1] is -2.62%; in test [2] it was -2.29%; in test [3], -0.03%.
The corresponding values for `COc1cc2nc(NC3CCN(Cc4ccccc4)CC3)nc(N)c2cc1OC` are 3.62%, 2.22% and 13%.
Regarding `CN(C)Cc1ccc(-c2ccc3c(Nc4ccc(Cl)cc4F)ccnc3c2)o1`, the inhibition in test [1] is -1.45%; in test [2] it was -1.56%; in test [3], 5.24%.
The corresponding values for `N[C@@H](Cc1ccc(O)cc1)C(=O)NC(c1ccccc1)c1c(O)ccc2ccccc12` (some centres undefined) are -0.12%, -0.91% and -0.99%.
In the same order, the values of `O=C(c1ccccc1F)N(Cc1ccc(Cl)cc1)c1ccccn1` are 6.82%, 7.84% and 9.29%.
In the same order, the values of `COc1ccc(OC)c(-c2cccc(-c3cccc(NC(=O)c4ccc([N+](=O)[O-])o4)c3)n2)c1` are 6.43%, 9.55% and 3.3%.
As for `Cc1cccc2nc(-c3cccc(-c4cccc(NC(=O)c5cncn5C)c4)c3)[nH]c12`, the values for the inhibition in test [1], in test [2] and in test [3] were -0.07%, 3.4% and 4.6%, respectively.
For `CNc1ccc(CNCc2ccc(-c3ccc(-c4nc5cc(C(F)(F)F)ccc5[nH]4)s3)cc2)cc1`, the inhibition is 2.19% in test [1], 0.49% in test [2] and -0.01% in test [3].
Regarding `COc1ccc(CN(C)CCCOc2ccc(NC(=O)c3cccc4c(=O)c5cccc(C)c5[nH]c34)cc2)cc1OC`, the values for the inhibition in test [1], in test [2] and in test [3] were 4.56%, 4.25% and 3.39%, respectively.
`CCCCCCCCCCN1C(=O)C2C(CCCCNC(C)=O)NC3(C(=O)N(Cc4ccc(C(C)(C)C)cc4)c4ccccc43)C2C1=O` (centres undefined): the inhibition in test [1] amounted to 9.76%; in test [2], 9.32%; in test [3], 3.53%.
The corresponding values for `COc1ccc(CCNCCCCCCNCCCc2ccc(Cl)cc2)cc1OC` are 4.72%, 2.45% and 4.39%.
The corresponding values for `COc1ccc2nc(-c3ccccc3)cc(N/N=C/c3ccc([N+](=O)[O-])cc3)c2c1` are 6.36%, 6.3% and 2.43%.
In the same order, the values of `CCCCc1nc2nc(N)nc(N)c2cc1CCC` are 1.72%, 6.46% and 1.5%.

For orientation: inhibition means the change of the read-out against control, counted positive when it falls.
